20 compounds from PubChem BioAssay (EPA / NIEHS) can be followed below.

For orientation: AC50 means the midpoint of the concentration-response curve, whichever way the signal moves.

The target in assay [1] is human Retinoid X Receptor beta (RXRb), RXRB (gene 6257) (UniProt P28702). Briefly: ATG_RXRb_TRANS: Attagene TRANS-FACTORIAL HepG2 Assay for human Retinoid X Receptor beta (RXRb) (AID 2283013; active = hit-call score of the fitted dose curve at least 0.9, where 1 is the maximum). The method, boiled down:
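Chimeric receptor-Gal4 activity was assessed in transiently transfected human HepG2 cells after 24 h exposure. Transcripts from GAL4-UAS reporters were quantified by fluorescent RT-PCR and capillary electrophoresis, with DMSO as negative control and baseline.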

Assay [2] addresses human Thyroid Receptor alpha (THRa1), THRA (gene 7067) (UniProt P10827). Briefly: ATG_THRa1_TRANS: Attagene TRANS-FACTORIAL HepG2 Assay for human Thyroid Receptor alpha (THRa1) (AID 2283014; active = hit-call score of the fitted dose curve at least 0.9, where 1 is the maximum). The method, boiled down: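 Transcripts from GAL4-UAS-driven reporters, measured after 24 h compound exposure by RT-PCR plus capillary electrophoresis of 6-FAM-labeled fragments, were fitted for gain of signal relative to DMSO. Cells: transiently transfected HepG2 expressing NR-Gal4 chimeras.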

Assay [3] concerns the target human Vitamin D Receptor (VDR), VDR (gene 7421) (UniProt P11473). Briefly: ATG_VDR_TRANS: Attagene TRANS-FACTORIAL HepG2 Assay for human Vitamin D Receptor (VDR) (AID 2283022; active = hit-call score of the fitted dose curve at least 0.9, where 1 is the maximum). In a few lines:
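Transactivation by an exogenous VDR-Gal4 chimera in transiently transfected HepG2 cells was measured as reporter transcript level 24 hours after chemical treatment. RT-PCR products were analysed by capillary electrophoresis and fitted in the positive direction relative to DMSO.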

Read-out in assay [4]: E-selectin (Homo sapiens) (UniProt P16581)
Description: BSK_3C_Eselectin: BioMAP Diversity Plus: 3C Assay for Eselectin Biomarker Activity (AID 2283015).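 Note: cell surface E-selectin protein quantified by ELISA 24 h after dosing.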 The following applies: primary human endothelial cells (HUVEC); actives raise or lower the signal. The method, boiled down: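 E-selectin ELISA readout, fitted bidirectionally relative to DMSO, taken 24 h post-dosing in HUVEC cultures of the 3C system. Overt cytotoxicity tracked with sulforhodamine B staining of parallel wells.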

Read-out in assay [5]: Interleukin-1 alpha (IL1a), IL1A (gene 3552)
Briefly: BSK_BE3C_IL1a: BioMAP Diversity Plus: BE3C Assay for Interleukin-1 alpha (IL1a) Biomarker Activity (AID 2283016). As to conditions: primary human bronchial epithelial cells; actives raise or lower the signal. In a few lines: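 Signal from IL-1a ELISA, taken 24 h after chemical dosing of human bronchial epithelial cells, is compared with DMSO as baseline using bidirectional curve fitting.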

Read-out in assay [6]: Monocyte Chemoattractant Protein-1 (MCP1), CCL2 (gene 6347)
Briefly: BSK_3C_MCP1: BioMAP Diversity Plus: 3C Assay for Monocyte Chemoattractant Protein-1 (MCP1) Biomarker Activity (AID 2283017). As to conditions: primary human endothelial cells (HUVEC); actives raise or lower the signal. In a few lines:
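MCP-1 was measured by ELISA 24 h after dosing in primary HUVEC 3C cultures and fitted in both directions relative to DMSO; cytotoxicity was checked by SRB total-protein staining in parallel wells.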

Read-out in assay [7]: Monocyte Chemoattractant Protein-1 (MCP1), CCL2 (gene 6347)
Briefly: BSK_4H_MCP1: BioMAP Diversity Plus: 4H Assay for Monocyte Chemoattractant Protein-1 (MCP1) Biomarker Activity (AID 2283018). The following applies: primary human endothelial cells (HUVEC); actives raise or lower the signal. The method, boiled down:
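Endothelial cells from umbilical vein were treated with test chemical, then after 24 h MCP-1 levels were quantified by ELISA; endpoint values came from bidirectional fitting with DMSO as baseline of activity.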

Read-out in assay [8]: Human Leukocyte Antigen - DR isotype (HLADR), HLA-DRA (gene 3122)
Briefly: BSK_3C_HLADR: BioMAP Diversity Plus: 3C Assay for Human Leukocyte Antigen - DR isotype (HLADR) Biomarker Activity (AID 2283019).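 Note: ELISA of cell-surface HLA-DR on HUVEC 24 h after dosing.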 As to conditions: primary human endothelial cells (HUVEC); actives raise or lower the signal. In a few lines: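 Bidirectional fitting against DMSO was applied to the HLA-DR ELISA signal from human umbilical vein endothelial cells, 24 h post-dose. Cytotoxicity came from parallel SRB total-protein staining; 3C proliferation was counted by SRB at 48 h.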

Read-out in assay [9]: Interleukin-8 (IL8), CXCL8 (gene 3576)
Briefly: BSK_3C_IL8: BioMAP Diversity Plus: 3C Assay for Interleukin-8 (IL8) Biomarker Activity (AID 2283020). The following applies: primary human endothelial cells (HUVEC); actives raise or lower the signal. In a few lines: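 Endothelial primary cells of human umbilical vein origin are dosed with chemical; after 24 h the IL-8 biomarker is measured by ELISA, and concentration–response is fitted in both directions versus DMSO.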

Read-out in assay [10]: Monokine induced gamma interferon (MIG), CXCL9 (gene 4283)
Description: BSK_3C_MIG: BioMAP Diversity Plus: 3C Assay for Monokine induced gamma interferon (MIG) Biomarker Activity (AID 2283021). The following applies: primary human endothelial cells (HUVEC); actives raise or lower the signal. The method, boiled down:
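Endothelial primary cells (human umbilical vein) are dosed with test chemical in the 3C system. MIG levels are measured by ELISA at 24 h and fitted in both directions relative to DMSO.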

The nature of assay [11]: BSK_3C_SRB: Viability Assessment in the BioMAP Diversity Plus: 3C Assay (AID 2283023).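 Note: fitted both ways against DMSO so a hit may be signal rise or drop.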 As to conditions: primary human endothelial cells (HUVEC). The method, boiled down: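 Cytotoxicity readout in parallel HUVEC 3C cultures: after 24 h compound exposure, cells fixed with 10% TCA, stained with 0.1% SRB and read at 560 nm. Gain or loss relative to DMSO fitted.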
Read-out in assay [12]: Matrix Metallopeptidase 1 (MMP1), MMP1 (gene 4312)
Briefly: BSK_BE3C_MMP1: BioMAP Diversity Plus: BE3C Assay for Matrix Metallopeptidase 1 (MMP1) Biomarker Activity (AID 2283024). The following applies: primary human bronchial epithelial cells; actives raise or lower the signal. In a few lines: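 MMP1 signal, measured by ELISA after a 24 h chemical exposure of human primary bronchial epithelial cells, is analysed with bidirectional fitting using DMSO as negative control.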

Assay [13] in a line: BSK_3C_Vis: BioMAP Diversity Plus: 3C Assay for Morphology Visualization (AID 2283025).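 Note: fitted both ways so gain or loss versus DMSO counts.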 As to conditions: primary human endothelial cells (HUVEC). The method, boiled down: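 Morphology read by light microscopy serves as a background control for the multiplexed 3C assay in human umbilical vein endothelial cells, taken 24 h after dosing, with DMSO as the negative control and bidirectional curve fitting.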

Read-out in assay [14]: Pselectin, SELP (gene 6403)
Briefly: BSK_4H_Pselectin: BioMAP Diversity Plus: 4H Assay for Pselectin Biomarker Activity (AID 2283026). As to conditions: primary human endothelial cells (HUVEC); actives raise or lower the signal. The method, boiled down:
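Endothelial primary cells (human umbilical vein) are dosed, incubated 24 h, and assayed for surface P-selectin by ELISA; responses in either direction are fitted relative to the DMSO negative control.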

The nature of assay [15]: BSK_4H_SRB: Viability Assessment in the BioMAP Diversity Plus: 4H Assay (AID 2283027).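 Note: cells exposed to compound for 24 h before staining.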 The following applies: primary human endothelial cells (HUVEC). The method, boiled down:
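HUVEC, 24 h post-dose; 10% TCA fix, 0.1% SRB stain, A560 nm. Total protein = overt cytotoxicity, parallel to biomarker read. Bidirectional fit vs DMSO baseline.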

Assay [16] is described as follows: BSK_BE3C_SRB: Viability Assessment in the BioMAP Diversity Plus: BE3C Assay (AID 2283028). The following applies: primary human bronchial epithelial cells. The method, boiled down:
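Cytotoxicity read-out: SRB (0.1%) staining of TCA-fixed (10%) human lung bronchial epithelial cells, absorbance 560 nm, 24 h post-dosing. Curves fitted both directions relative to DMSO.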

Read-out in assay [17]: Thrombomodulin, THBD (gene 7056)
Description: BSK_3C_Thrombomodulin: BioMAP Diversity Plus: 3C Assay for Thrombomodulin Biomarker Activity (AID 2283029). The following applies: primary human endothelial cells (HUVEC); actives raise or lower the signal. In a few lines:
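Endothelial cells from umbilical vein are dosed with test chemical and incubated 24 h. Thrombomodulin is then quantified by ELISA, with DMSO serving as negative control and activity baseline.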

Values joined by “and” are separate entries in the source; they are usually repeats but may differ in a detail not shown here. Equal values may be shown once. Results filed as inconclusive are left out. The source holds several records for some structures; these can differ, active in one and inactive in another. Active and inactive are the calls of the source. Rule for the calls, unless noted: active = hit-call score of the fitted dose curve at least 0.9, where 1 is the maximum; inactive = score below 0.9.

Chain of human Thyroid Receptor alpha (THRa1), THRA (gene 7067) (P10827 whole entry, looked up, the tested form may be a part): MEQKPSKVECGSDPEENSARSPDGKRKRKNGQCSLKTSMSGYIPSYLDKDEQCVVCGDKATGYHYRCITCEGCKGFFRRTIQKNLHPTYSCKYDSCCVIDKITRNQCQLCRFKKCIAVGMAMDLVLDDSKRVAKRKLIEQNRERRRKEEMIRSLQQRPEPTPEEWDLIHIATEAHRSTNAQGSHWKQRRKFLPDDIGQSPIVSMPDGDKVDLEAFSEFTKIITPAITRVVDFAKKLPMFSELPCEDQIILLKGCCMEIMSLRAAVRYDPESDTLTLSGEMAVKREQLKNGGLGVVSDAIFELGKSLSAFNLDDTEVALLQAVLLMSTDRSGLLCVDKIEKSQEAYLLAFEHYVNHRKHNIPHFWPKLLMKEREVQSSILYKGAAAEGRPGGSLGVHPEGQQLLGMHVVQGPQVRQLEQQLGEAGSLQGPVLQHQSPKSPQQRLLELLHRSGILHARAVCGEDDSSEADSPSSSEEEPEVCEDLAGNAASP
Chain of E-selectin (Homo sapiens) (P16581 whole entry, looked up): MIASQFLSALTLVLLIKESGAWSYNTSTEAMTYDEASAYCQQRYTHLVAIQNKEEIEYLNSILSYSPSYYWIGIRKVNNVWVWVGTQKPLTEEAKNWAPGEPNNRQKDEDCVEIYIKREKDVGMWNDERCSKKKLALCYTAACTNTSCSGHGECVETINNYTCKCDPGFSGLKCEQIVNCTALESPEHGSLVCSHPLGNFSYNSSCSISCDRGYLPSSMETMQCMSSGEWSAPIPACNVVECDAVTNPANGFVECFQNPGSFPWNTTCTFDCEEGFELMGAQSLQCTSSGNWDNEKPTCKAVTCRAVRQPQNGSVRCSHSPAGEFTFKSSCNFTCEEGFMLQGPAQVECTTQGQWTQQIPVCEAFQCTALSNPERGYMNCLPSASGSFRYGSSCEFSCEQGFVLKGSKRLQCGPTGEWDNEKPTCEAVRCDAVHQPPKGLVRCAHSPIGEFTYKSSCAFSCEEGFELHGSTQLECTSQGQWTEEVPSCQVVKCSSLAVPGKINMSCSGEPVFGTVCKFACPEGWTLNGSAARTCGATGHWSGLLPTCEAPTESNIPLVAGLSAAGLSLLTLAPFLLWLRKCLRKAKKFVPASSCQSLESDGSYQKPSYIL
Chain of human Vitamin D Receptor (VDR), VDR (gene 7421) (P11473 whole entry, looked up, the tested form may be a part): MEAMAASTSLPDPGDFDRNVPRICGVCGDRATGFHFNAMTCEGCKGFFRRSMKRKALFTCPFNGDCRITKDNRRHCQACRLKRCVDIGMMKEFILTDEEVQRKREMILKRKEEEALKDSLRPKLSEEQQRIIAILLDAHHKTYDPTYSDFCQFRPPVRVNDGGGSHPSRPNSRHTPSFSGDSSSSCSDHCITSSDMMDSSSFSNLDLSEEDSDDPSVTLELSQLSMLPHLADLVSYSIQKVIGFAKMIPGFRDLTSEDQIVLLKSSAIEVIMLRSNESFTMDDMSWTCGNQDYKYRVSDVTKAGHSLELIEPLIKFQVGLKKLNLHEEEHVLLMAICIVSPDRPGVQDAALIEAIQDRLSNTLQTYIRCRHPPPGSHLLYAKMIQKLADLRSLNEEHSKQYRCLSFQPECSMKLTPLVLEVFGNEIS
Chain of human Retinoid X Receptor beta (RXRb), RXRB (gene 6257) (P28702 whole entry, looked up, the tested form may be a part): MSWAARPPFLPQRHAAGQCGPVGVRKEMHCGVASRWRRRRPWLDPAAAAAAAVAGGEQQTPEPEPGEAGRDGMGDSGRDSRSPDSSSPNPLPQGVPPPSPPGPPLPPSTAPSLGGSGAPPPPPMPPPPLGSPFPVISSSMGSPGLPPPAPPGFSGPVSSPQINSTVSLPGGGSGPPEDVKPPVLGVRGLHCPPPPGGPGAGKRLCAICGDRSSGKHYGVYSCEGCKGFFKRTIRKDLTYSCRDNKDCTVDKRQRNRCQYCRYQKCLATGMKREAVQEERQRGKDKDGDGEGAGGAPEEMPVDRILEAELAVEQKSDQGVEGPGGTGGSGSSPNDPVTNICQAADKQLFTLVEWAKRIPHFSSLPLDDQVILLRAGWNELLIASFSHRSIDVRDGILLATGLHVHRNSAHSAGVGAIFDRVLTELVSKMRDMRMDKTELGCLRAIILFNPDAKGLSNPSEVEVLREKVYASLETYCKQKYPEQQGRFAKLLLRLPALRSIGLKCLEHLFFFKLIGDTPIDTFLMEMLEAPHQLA

For `C=CC(=O)O[C@H]1C[C@@H]2CC[C@@]1(C)C2(C)C`, the compound was called inactive in [1], in assay [2] and in [3].

Regarding `COc1cc(C)ccc1O`, the call in assay [1], in assay [2] and in [3] was inactive.

For `CC1CC(=O)CC(C)(C)C1` (stereo not drawn), the outcome in [3] was inactive.

With `CCCCCCO`, the outcome in assay [1] and in assay [3] was inactive.

In the case of `O=C(O)C1CCC(C(=O)O)CC1` (stereo not drawn), the compound was classed as inactive in assay [1] and in [3].

Consider `O=C(O)c1ccc2c(c1)C(=O)OC2=O`, for which the compound was classed as inactive in assay [3].

With `CCCCCCCO`, in assay [1], the AC50 was 114 µM (active). Further, the result in assay [4], in assay [5], in [6], in [7], in [8] and in [9] was inactive. For the same compound, the outcome in assay [10], in assay [3], in [11], in assay [12], in [13] and in [14] was inactive. Further, the result in [15], in assay [16] and in assay [17] was inactive.

Consider `COc1ccc(-c2coc3cc(O)cc(O)c3c2=O)cc1`, for which the outcome in [2] and in assay [3] was inactive.

For the compound `CCc1cccc(CC)c1`, the call in assay [1] and in [3] was inactive.

Consider `CN(C)Cc1cc(CN(C)C)c(O)c(CN(C)C)c1`, for which the compound was called inactive in [2].

Regarding `CC(C)COC(=O)CC(C(=O)OCC(C)C)S(=O)(=O)O` (stereo not drawn), the compound was called inactive in assay [1] and in assay [3].

Turning to `CC1CCC(=O)C1=O` (stereo not drawn), the AC50 in assay [1] is 59.8 µM (active). Besides, in assay [3], the outcome was inactive.

For the compound `O=C(Cl)c1ccc(C(=O)Cl)cc1`, the outcome in assay [2] and in assay [3] was inactive.

With `O=C(O)CCC(=O)O`, the compound was classed as inactive in assay [1] and in assay [3].

With `CCOC(=O)c1ccc(C)cc1`, the result in assay [1] and in assay [3] was inactive.

With `CCCCCCCCC(CO)CCCCCC` (stereo not drawn), the values for the concentration at half-maximal activity (AC50) in assay [1] and in assay [6] were 21.9 µM (active) and 5.93 µM (active), respectively. Further, the result in assay [4], in assay [5], in assay [7], in assay [8], in assay [9] and in assay [10] was inactive. Moreover, the compound was called inactive in assay [3], in [11], in assay [12], in assay [13], in assay [14] and in assay [15]. In addition, the result in assay [16] and in assay [17] was inactive.

Turning to `CCCCCCCCCCCCc1ccc(O)cc1`, the AC50 in [1] was 3.36 µM (active). For the same compound, the compound was classed as inactive in [2] and in assay [3].

Take `C[N+](C)(C)CCCNS(=O)(=O)C(F)(F)C(F)(F)C(F)(F)C(F)(F)C(F)(F)C(F)(F)C(F)(F)C(F)(F)F`: the result in assay [4], in [5], in assay [6], in assay [7], in assay [8] and in assay [9] was inactive. In addition, the outcome in [10], in [3], in [12], in [15], in assay [16] and in assay [17] was inactive. Also, the AC50 is 14.3 µM (active) in assay [5]; 30 µM (active) in [6]; 44.3 µM (active) in [9]; 30.7 µM (active) and 20.8 µM (active) in assay [11]; 19.6 µM (active) in assay [12]; 30 µM (active) and 16.8 µM (active) in [14].

Regarding `Oc1ccc(-c2ccccc2)c(Cl)c1`, the compound was classed as inactive in [2] and in assay [3].

Turning to `NC(=O)Nc1ccccc1`, the outcome in [3] was inactive.
